In the library only some 4.1% were active in any assay of this set; here they are far more common.
hcDAF-12 act – activators of H. contortus DAF-12 nuclear receptor | HEK293 hcDAF-12 lit1-tk-luc reporter, luminescence; 0% DMSO, 100% Δ7-dafachronic acid | activation, % at 6.8 µM | 1.4% of 370,000 active;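 active means activation above the mean of all tested compounds plus 3 SD, cut at about 5.5% in these data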;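 further: 100% = response to 3 µM Δ7-dafachronic acid high control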
ssDAF12 agonist – S. stercoralis DAF-12 activation, primary screen | AID 652126 | activation, % at 6.8 µM | 1% of 370,000 active | HEK293 ssDAF-12/GRIP1 lit1-tk-luc reporter, luminescence; % of 3 µM dafachronic acid response;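 active means activation above the mean over all tested compounds plus 3 SD, cut at about 0.9% in these data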;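 further: 0% = DMSO-only wells and 100% = 3 µM delta7-dafachronic acid wells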
DAX1 inh-1 – DAX1 (NR0B1) inhibition, primary screen; AID 652010; HEK293T StAR-luciferase reporter, SF-1/DAX-1 repression relief; inhibition, % at 6.8 µM; 1.1% of 370,000 active;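 active means inhibition above the mean over all tested compounds plus 3 SD, cut at about 3.6% in these data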;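 further: 0% = DAX-1 cells with DMSO and 100% = cells lacking DAX-1 with DMSO; higher inhibition means more luminescence from relief of DAX-1 repression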
DAX1 inh-2 – NR0B1 (DAX1) inhibition; P51843; inhibition, % at 6.75 µM; HEK293 Gal4-DAX1 luciferase reporter, luminescence; 0.99% of 340,000 active;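 active means inhibition above the mean over all tested compounds plus 3 SD, cut at about 4.2% in these data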;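 further: 0% = DAX1-transfected cells with DMSO and 100% = empty-vector control cells with DMSO; inhibition shows as a rise in luminescence from relieved DAX1 repression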
Target sequence (P51843 207-470 limits assumed): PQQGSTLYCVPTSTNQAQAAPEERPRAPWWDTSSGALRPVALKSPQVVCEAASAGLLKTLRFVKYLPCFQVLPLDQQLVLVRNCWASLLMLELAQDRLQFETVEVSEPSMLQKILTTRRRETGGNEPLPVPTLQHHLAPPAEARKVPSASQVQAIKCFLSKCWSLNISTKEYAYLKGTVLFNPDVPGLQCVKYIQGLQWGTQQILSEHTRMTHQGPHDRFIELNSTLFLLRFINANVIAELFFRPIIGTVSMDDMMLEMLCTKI
hgDAF-12 ag – hgDAF-12 agonism, primary luciferase screen | HEK293 GAL4-hgDAF12 UAS-luciferase reporter, agonist luminescence; normalized to butyrate control | activation, % at 6.8 µM | 1.8% of 370,000 active | AID 687014;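 active means activation above a cutoff set at the mean of all screened compounds plus 3 SD, cut at about 10% in these data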;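 further: 0% = DMSO wells and 100% = sodium butyrate wells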
* marks the source's active call; other numbers are inactive results; · = no result shown.

SMILES	hcDAF-12 act	ssDAF12 agonist	DAX1 inh-1	DAX1 inh-2	hgDAF-12 ag
Cc1ccc(Nc2cc(C)nc(-c3ccccc3O)n2)cc1	0	-1	0	2	13*
On1c(-c2ccccc2)nc2ccc(Cl)cc21	3	-1	3	1	12*
N[C@H](C(=O)N1CCC[C@@H]1C(=O)N1CCC2CCN(S(=O)(=O)c3ccccc3)CC21)c1ccccc1 (some centres undefined)	1	-1	3	·	-2
O=[N+]([O-])c1ccc(CN2[C@H](COCc3ccccc3)[C@@H](N3CCCC3)CS2(=O)=O)cc1	-1	-1	-1	·	-4
Cc1ccc(S(=O)(=O)NCC2CCN(C(=O)C(=O)c3cc4ccccc4o3)CC2)cc1	0	0	1	·	-2
O=c1c2ccc(F)cc2nc2sc(Nc3ccc4c(c3)CCC4)nn12	2	0	·	·	11*
CC1CCC(NC(=O)Cn2c(=O)[nH]c3ccsc3c2=O)CC1 (centres undefined)	1	-1	0	2	3
Cc1ccc2nc(-c3ccc(-c4ccccn4)s3)cn2c1	4	0	1	4	12*
Cn1ncc([N+](=O)[O-])c1C(=O)Nc1ccccc1C#N	0	-1	0	0	0
CC(=O)c1ccc(NC(=O)CC(C)S(=O)(=O)c2ccc3c(c2)CCN3C(C)=O)cc1 (centres undefined)	1	-1	4.1*	0	0
CC(=O)c1cccc(NC(=O)c2cc(-c3ccncc3)nc3ccccc23)c1	0	-1	-2	-1	-1
COc1ccc(-c2nc3c([nH]2)c(=O)n(C)c(=O)n3C)c(OC)c1	3	1.1*	0	1	3
COc1cccc(C(=O)OCC(=O)NCCc2ccccc2)c1OC	-1	-1	0	-1	0
O=C(Nc1ccc(Oc2ccccc2)nc1)C1CCCCN1Cc1cccc(O)c1 (centres undefined)	0	0	3	0	0
COC(=O)/C(=C/c1c[nH]c2ccccc12)[N+](=O)[O-]	3	0	0	0	-1
Cc1ccc(C(=O)Nc2nnc(COCCO)s2)cc1	6.0*	1.0*	2	·	10
Oc1csc(Cc2nc(-c3ccc4ccccc4c3)cs2)n1	6.3*	1.1*	3	3	6
C=CCn1c(SCC(=O)NCCCC)nc2scc(-c3ccco3)c2c1=O	-1	-1	-1	0	-2
COC(=O)Nc1nnc(-c2ccc(OC)cc2)s1	1	0	1	3	13*
Cc1cc(C)cc(Cn2c3ccc(NC(=O)NCc4ccccc4)cc3c(=O)n2C)c1	-2	-1	-1	·	-1
Brc1ccc2nc(-c3ccc(CN4CCC(c5nc6ccccc6[nH]5)CC4)cc3)c(-c3ccccc3)nc2c1	-4	-2	-4	·	0
CCNc1ccc(C(=O)OC(C(=O)NC(N)=O)C(C)C)cc1[N+](=O)[O-] (centres undefined)	0	-1	0	-1	1
CCCCCCCc1ccc(-c2ccc(O)cc2)nc1	2	-1	1	0	12*
CCCOc1ccc(/C(O)=C2\C(=O)C(=O)N(c3ccccn3)C2c2ccccc2F)cc1C (centres undefined)	2	-1	1	1	6
CCC[C@H]1[C@H](N)CC[C@@]23CCCN2C(=O)CCC[C@@H]13	-2	-1	·	·	-3
SMILES	hcDAF-12 act	ssDAF12 agonist	DAX1 inh-1	DAX1 inh-2	hgDAF-12 ag
CC(C)CC(OC(=O)c1ccc(Cl)nc1)C(=O)NC1CCCC1 (centres undefined)	1	1.1*	0	0	-1
CCOC(=O)[C@@]12CCCC3=C1N(CCC3)C(=O)[C@H]2CC(=O)NCc1ccc(OC)c(OC)c1	-2	-1	-1	·	-1
O=C(Cc1ccccc1)Nc1ccc(SC(F)F)cc1	2	-1	1	4.3*	6
CN(C)c1ncnc2c1ncn2[C@H]1CN(Cc2ccco2)C[C@@H](CO)O1	-1	-1	2	·	2
Cn1c(=O)c(C(=O)NNC(=O)c2ccc(Br)cc2)c(O)c2ccccc21	4	0	0	4.5*	0
Cc1csc(N/N=C/c2c(F)cccc2Cl)n1	6.5*	0	0	1	2
COc1cc(/C=N/NC(N)=S)ccc1OCc1ccc(C)cc1	2	-1	-1	-2	11*
CCCc1nnn(S(=O)(=O)c2ccc([N+](=O)[O-])cc2)c1CCC	0	0	1	5.0*	-1
Cc1noc(C(=O)Nc2cccc(O)c2)c1Cl	5.6*	0	1	0	4
NC(=O)c1sc2nc(-c3ccccc3)ccc2c1N	2	-1	1	3	9
CCn1c(/C=C/c2cc[n+](C)cc2)nc2ccccc21	2	-1	0	4.2*	2
Oc1ccc(-c2[nH]ncc2-c2ccc(Br)cc2)c(O)c1	0	-1	0	6.4*	5
CC(C)(C)NC(=O)C(c1cc2ccccc2o1)n1c(=O)c(-c2cc3ccccc3[nH]2)nc2ccccc21 (centres undefined)	5	0	0	·	4
N#CCCN/N=C(/Cc1nc2ccccc2[nH]1)c1cccc(Cl)c1	4	1.3*	0	0	1
COc1nc(C)nc2c1sc1nc3c(cc12)COC(C)(C)C3	0	0	3.9*	2	13*
Cc1cnc(NC(=O)c2ccc(OCC3CCCO3)cc2)s1 (centres undefined)	5	0	2	-3	9
O=C(OCC(=O)c1c[nH]c2ccccc12)c1cncc(Br)c1	3	0	3	0	4
O=[N+]([O-])c1ccc(Sc2cccc[n+]2[O-])c2nonc12	-7	-4	-3	-5	-10
N/C(Cc1cccs1)=N\OC(=O)COc1ccc(Cl)cc1Cl	4	-1	2	1	13*
CSc1ccc(Oc2cccc3c2S(=O)(=O)N(C2CC2)C[C@@H](COCc2ccccc2)O3)cc1C	-1	-2	-1	·	-1
N#C/C(=C\c1ccc(N2CCOCC2)o1)c1ccccc1	-1	-2	0	-1	-2
O=C(NC1=NCCS1)Nc1ccccc1	3	0	3	1	11*
Cc1ccc(C(=O)c2cc3ccccc3o2)cc1C	5	1	2	3	11*
O=c1[nH]c(-c2ccc(O)cc2)nc2scc(-c3cccs3)c12	2	-1	2	1	13*
O=P(Cc1ccncc1)(c1ccccc1)c1ccccc1	1	0	0	5.9*	-2
